Where a name gives a salt, the structure may show the parent alone.
Each molecule was assayed on S. enterica typhimurium WT (assay: growth AUC normalised to DMSO control (median) (fraction of control); higher = less growth inhibition, active = hit call of the paper). Details: 20 µM;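 active = normalised median growth AUC below 0.1 of DMSO control; inactive = AUC 0.1 or higher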.
Procedure, shortened: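 Area under the growth curve, calculated by the trapezoidal rule up to entry into stationary phase, was normalised to vehicle wells on the same plate. Strains had been passaged twice overnight without oxygen and then grown in mGAM in 96-well plates from OD578 0.01, each with an approved-drug library compound at 20 μM in 1% DMSO. OD578 was read hourly over 24 h in an anaerobic incubator, and the median of three biological replicates is given.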
For `C=CCC1(CC(C)C)C(=O)NC(=O)NC1=O` [Butalbital], the “growth AUC normalised to DMSO control” value was 0.992 (inactive).
In the case of `CC1C=CC=CCCC=CC=CC=CC=CC(OC2OC(C)C(O)C(N)C2O)CC2OC(O)(CC(O)C(O)CCC(O)CC(O)CC(O)CC(=O)OC(C)C(C)C1O)CC(O)C2C(=O)O` (centres undefined) [Nystatine], the “growth AUC normalised to DMSO control” value is reported as 0.997 (inactive).
`O=C(CCCN1CCC2(CC1)C(=O)NCN2c1ccccc1)c1ccc(F)cc1` [Spiperone] was tested, and the “growth AUC normalised to DMSO control” value was 0.995 (inactive).
`COc1ccc(OC)c(C(O)C(C)N)c1` (centres undefined) [Methoxamine hydrochloride] was tested, and the “growth AUC normalised to DMSO control” value was 1.01 (inactive).
With `CC(C)(C)NCC(O)c1cc(Cl)c(N)c(Cl)c1` (centres undefined) [Clenbuterol hydrochloride] the “growth AUC normalised to DMSO control” value was 1 (inactive).
`COc1ccc(CN2CCNCC2)c(OC)c1OC` [Trimetazidine dihydrochloride] was tested, and the “growth AUC normalised to DMSO control” value was 0.997 (inactive).
With `CC[N+]1(C)CCCC(OC(=O)C(O)(c2ccccc2)c2ccccc2)C1` (centres undefined) [Pipenzolate bromide] the “growth AUC normalised to DMSO control” value was 1 (inactive).
`NCC(O)c1ccc(O)cc1` (centres undefined) [Octopamine hydrochloride] was tested, and the “growth AUC normalised to DMSO control” value was 1 (inactive).
`CC(=O)NC1CCSC1=O` (centres undefined) [Citiolone] was tested, and the “growth AUC normalised to DMSO control” value was 1 (inactive).
In the case of `O=[N+]([O-])O[C@@H]1CO[C@H]2[C@@H]1OC[C@@H]2O` [Isosorbide mononitrate], the “growth AUC normalised to DMSO control” value is reported as 1 (inactive).
For `C=C1C[C@@H]2[C@H](CC[C@]3(C)C(=O)CC[C@@H]23)[C@@]2(C)C=CC(=O)C=C12` [Exemestane], the “growth AUC normalised to DMSO control” value was 0.996 (inactive).
With `O=c1c2ccccc2[se]n1-c1ccccc1` [Ebselen] the “growth AUC normalised to DMSO control” value was 1.02 (inactive).
For `O=C(CCCN1CCC(n2c(=O)[nH]c3ccccc32)CC1)c1ccc(F)cc1` [Benperidol], the “growth AUC normalised to DMSO control” value was 0.993 (inactive).
With `C[N+](C)(C)CCCCCCCCCC[N+](C)(C)C` [Decamethonium bromide] the “growth AUC normalised to DMSO control” value was 1.01 (inactive).
`CCN[C@@H](C)Cc1cccc(C(F)(F)F)c1` [Dexfenfluramine hydrochloride] was tested, and the “growth AUC normalised to DMSO control” value was 0.996 (inactive).
With `C=C(C)[C@@H]1[C@H]2OC(=O)[C@@H]1[C@]1(O)C[C@H]3O[C@]34C(=O)O[C@H]2[C@]14C` [Picrotoxinin] the “growth AUC normalised to DMSO control” value was 1.02 (inactive).
In the case of `CC(C)(C)NCC(O)c1ccccc1Cl` (centres undefined) [Tulobuterol hydrochloride], the “growth AUC normalised to DMSO control” value is reported as 0.99 (inactive).
For `Fc1ccc(C(OCCN2CCN(CCCc3ccccc3)CC2)c2ccc(F)cc2)cc1`, the “growth AUC normalised to DMSO control” value was 0.999 (inactive).
In the case of `C=C1CC[C@@]2(O)[C@H]3Cc4ccc(O)c5c4[C@@]2(CCN3CC2CC2)[C@H]1O5` [Nalmefene hydrochloride], the “growth AUC normalised to DMSO control” value is reported as 1 (inactive).
`C1CCc2nnnn2CC1` [Pentylenetetrazole] was tested, and the “growth AUC normalised to DMSO control” value was 1 (inactive).
`CCOC(=O)c1cncn1[C@H](C)c1ccccc1` [Etomidate] was tested, and the “growth AUC normalised to DMSO control” value was 1 (inactive).
For `CC(C)CC(N(C)C)C1(c2ccc(Cl)cc2)CCC1` (centres undefined) [Sibutramine hydrochloride], the “growth AUC normalised to DMSO control” value was 1 (inactive).
For `C[N+]12CCC(CC1)C(OC(=O)C(O)(c1ccccc1)c1ccccc1)C2` (centres undefined) [Clidinium bromide], the “growth AUC normalised to DMSO control” value was 1.02 (inactive).
In the case of `CN(C)[C@@H]1C(=O)C(C(N)=O)=C(O)[C@@]2(O)C(=O)C3=C(O)c4c(O)ccc(Cl)c4[C@@](C)(O)[C@H]3C[C@@H]12` [Chlortetracycline hydrochloride], the “growth AUC normalised to DMSO control” value is reported as 0.00367 (active).
In the case of `C[N+]1(C)[C@@H]2CC[C@H]1C[C@@H](OC(=O)C(CO)c1ccccc1)C2` (some centres undefined) [Methylatropine nitrate], the “growth AUC normalised to DMSO control” value is reported as 0.999 (inactive).
With `CC(C)N(CCC(C(N)=O)(c1ccccc1)c1ccccn1)C(C)C` (centres undefined) [Disopyramide] the “growth AUC normalised to DMSO control” value was 1 (inactive).
`CNC(=O)Oc1ccc2c(c1)[C@]1(C)CCN(C)[C@@H]1N2C` [Eserine hemisulfate salt] was tested, and the “growth AUC normalised to DMSO control” value was 0.999 (inactive).
In the case of `CN1[C@@H]2CC[C@H]1C[C@@H](OC(=O)C(CO)c1ccccc1)C2` (some centres undefined) [Atropine sulfate monohydrate], the “growth AUC normalised to DMSO control” value is reported as 1.01 (inactive).
In the case of `COc1ccc(C(CN(C)C)C2(O)CCCCC2)cc1` (centres undefined) [Venlafaxine], the “growth AUC normalised to DMSO control” value is reported as 0.997 (inactive).
`NCCc1c[nH]c2ccc(O)cc12` [Serotonin hydrochloride] was tested, and the “growth AUC normalised to DMSO control” value was 1 (inactive).
With `CC(CCc1ccccc1)NC(C)C(O)c1ccc(O)cc1` (centres undefined) [Nylidrin] the “growth AUC normalised to DMSO control” value was 1 (inactive).
For `C[N+]1(C)CCOC(O)(c2ccc(-c3ccc(C4(O)C[N+](C)(C)CCO4)cc3)cc2)C1` (centres undefined) [Hemicholinium bromide], the “growth AUC normalised to DMSO control” value was 1.01 (inactive).
With `CC(=O)O[C@H]1C[C@@H]2CC[C@@H]3[C@H](CC[C@@]4(C)[C@H]3C[C@H]([N+]3(C)CCCCC3)[C@@H]4OC(C)=O)[C@@]2(C)C[C@@H]1[N+]1(C)CCCCC1` [Pancuronium bromide] the “growth AUC normalised to DMSO control” value was 1.03 (inactive).
`O=C1CC[C@@]2(O)[C@H]3Cc4ccc(O)c5c4[C@@]2(CCN3CC2CC2)[C@H]1O5` [Naltrexone hydrochloride dihydrate] was tested, and the “growth AUC normalised to DMSO control” value was 0.993 (inactive).
For `CC(Cc1ccccc1)NCCC(c1ccccc1)c1ccccc1` (centres undefined) [Prenylamine lactate], the “growth AUC normalised to DMSO control” value was 0.993 (inactive).
For `CCC1(CC)C(=O)C=CNC1=O` [Pyrithyldione], the “growth AUC normalised to DMSO control” value was 1.02 (inactive).
For `COc1cc2c(c(OC)c1OC)-c1ccc(OC)c(=O)cc1[C@@H](NC(C)=O)CC2` [Colchicine], the “growth AUC normalised to DMSO control” value was 1 (inactive).
For `COc1cc([C@@H]2c3cc4c(cc3[C@H](O)[C@H]3COC(=O)[C@H]23)OCO4)cc(OC)c1OC` [Podophyllotoxin], the “growth AUC normalised to DMSO control” value was 0.998 (inactive).
`Oc1ccc2c3c1O[C@H]1[C@@H](O)CC[C@@]4(O)[C@@H](C2)N(CC2CCC2)CC[C@]314` [Nalbuphine hydrochloride] was tested, and the “growth AUC normalised to DMSO control” value was 0.988 (inactive).
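Also: active when median AUC fell below 0.1.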
